The structures appear in SMILES notation. Unmarked numbers belong to inactive results. Results filed as inconclusive are left out. Active and inactive are the calls of the source. Unless noted, calls follow the shape of the dose curve; as a rule, active = well fitted curve in the direction sought with a large enough effect in the repeat runs; inconclusive = weak or mixed curves; inactive = no such curve, though single readings can be large; an effect the other way counts as inactive or inconclusive.

Assay [1] in a line: qHTS assay to identify small molecule agonists of the estrogen receptor alpha (ER-alpha) signaling pathway in the presence of an antagonist - cell viability counter screen (AID 1259386).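 Also: series mostly up to about 92 µM; cells exposed to compounds for 22 h at 37 °C before the viability read; nearly all actives have a fitted effect of over 30% in size.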 In short, it runs like this:
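VM7Luc4E2, stripped-serum pre-culture 5 d; 24hr plating; +ICI-182,780 10.0nM final; cpds 15 conc, 22hr, 37C/5% CO2; CellTiter-Fluor added at 21hr, fluorescence 1hr later.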
Background: Quantitative high-throughput screening tests each substance at several concentrations.

For assay [2], the target named is Progesterone receptor (Homo sapiens) (UniProt P06401). Description: qHTS assay to identify small molecule antagonists of the progesterone receptor (PR) signaling pathway (AID 1346795; active = well fitted inhibition curve with a large enough effect in the signal ratio in the repeat runs, not every such curve was filed as active; the % refers to the signal ratio; also: potency is read from the fitted curve at half-maximal effect). The procedure, abridged: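 Antagonist mode with agonist R5020 at 1 nM final and 16 hr incubation at 37C. Reporter was beta-lactamase driven by UAS in HEK293T (PR-UAS-bla), 2% charcoal-stripped serum; signal from LiveBLAzer FRET substrate, 2 hr at room temperature.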

A short description of assay [3]: qHTS assay to identify small molecule antagonists of the progesterone receptor (PR) signaling pathway - cell viability counter screen (AID 1346798). Also: nearly all actives have a fitted effect of over 50% in size. Also: potency is read from the fitted curve at half-maximal effect. The procedure, abridged: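 Cytotoxicity read as CellTiter-Glo luminescence (30 min, room temperature) in the same wells as the beta-lactamase readout. HEK293T PR-UAS-bla cells in charcoal-stripped 2% FBS received compound and R5020, then 16 h at 37C, 5% CO2.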

Assay [4] can be described thus: qHTS assay to identify small molecule agonists of the progesterone receptor (PR) signaling pathway - cell viability counter screen (AID 1346799; calls by dose curve; also: nearly all actives have a fitted effect of over 45% in size; also: potency is read from the fitted curve at half-maximal effect). In short, it runs like this:
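Cytotoxicity measured by CellTiter-Glo luminescence (30 min, RT) in the same wells as the PR beta-lactamase agonist read. Those HEK293T cells had 16 h compound treatment at 37 C in 2% charcoal-stripped FBS medium.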

Assay [5] is described as follows: qHTS assay to identify small molecule antagonists of the TGF-beta/Smad signaling pathway - cell viability counter screen (AID 1346824). Also: nearly all actives have a fitted effect of over 50% in size. The procedure, abridged:
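Cytotoxicity counter-screen run in the same wells as the beta-lactamase Smad reporter read: CellTiter-Glo luminescence after 30 min at room temperature. HEK 293T SBE-bla cells had 5 hr compound exposure at 37 C with TGF-beta1 (0.25 ng/mL stock).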

Assay [6] in a line: qHTS assay to identify small molecule agonists of the TGF-beta/Smad signaling pathway - cell viability counter screen (AID 1346829). Also: top concentration of the series differs between compounds; nearly all actives have a fitted effect of over 45% in size. The procedure, abridged:
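Luminescence from CellTiter-Glo, read after a 30 min room-temperature incubation, gives cell viability of SBE-bla HEK 293T cells treated 5 hr with compounds at 37 C.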

A short description of assay [7]: qHTS assay to identify small molecule agonists of the TGF-beta/Smad signaling pathway (AID 1346859; active = well fitted activation curve with a large enough effect in the signal ratio in the repeat runs, not every such curve was filed as active; the % refers to the signal ratio; also: series mostly up to about 77 µM). In short, it runs like this: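 Fluorescence (ex 405 nm; em 460 and 530 nm) was read 2 h after LiveBLAzer FRET substrate at RT. The preceding compound treatment of overnight-plated SBE-bla HEK293T cells lasted 5 h at 37 C.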
The target of assay [8] is Thyrotropin-releasing hormone receptor (Homo sapiens) (UniProt P34981). Description: qHTS assay to identify small molecule antagonists of the thyrotropin-releasing hormone receptor (TRHR) signaling pathway (AID 1346877; active = well fitted inhibition curve with a large enough effect in the repeat runs, not every such curve was filed as active; also: series mostly up to about 51 µM). The procedure, abridged:
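Intracellular calcium fluorescence, read kinetically every second over 3 min, reports TRH-evoked signalling in HEK293 cells carrying TRHR. Test compounds were added 5 min ahead of a 1 nM TRH challenge.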

The target is the same in assay [9]. Nature of the assay: qHTS assay to identify small molecule agonists of the thyrotropin-releasing hormone receptor (TRHR) signaling pathway (AID 1346891; calls by dose curve; also: series mostly up to about 58 µM). The procedure, abridged: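 Agonist-mode intracellular calcium readout: kinetic fluorescence over 3 min at 1 s intervals after compound addition to TRHR-HEK293 cells (18 h seeded, 2 h dye-loaded at 37 C). Fifteen concentrations, triplicates.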

Assay [10] can be described thus: Human pregnane X receptor (PXR) small molecule agonists, qHTS cell viability counter screen (AID 1346977). Also: nearly all actives have a fitted effect of over 50% in size. The procedure, abridged:
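Same-well viability read: CellTiter-Fluor added after 23 hr compound exposure, fluorescence measured 1 hr later. Cells were PXR-Luc HepG2 seeded at 2,000/well in 5% charcoal-stripped FBS medium, rested 5 hr before dosing at 37 C.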

The nature of assay [11]: Caspase-3/7 induction in HepG2 cells by small molecules, qHTS assay (AID 1346978). Also: nearly all actives have a fitted effect of over 15% in size. Also: potency is read from the fitted curve at half-maximal effect. In short, it runs like this:
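Caspase-3/7 induction was measured by Caspase-Glo 3/7 luminescence (30 min, room temperature) after a 17 hr compound exposure of wild-type HepG2 cells seeded at 2,000 per well and pre-incubated 5 hr.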

Assay [12] in a line: Caspase-3/7 induction in CHO-K1 cells by small molecules, qHTS cell viability counter screen (AID 1346979). Also: nearly all actives have a fitted effect of over 35% in size. Also: potency is read from the fitted curve at half-maximal effect. In short, it runs like this: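 Cytotoxicity counter screen: CellTiter-Fluor added to compound-treated wild-type CHO-K1 cells at 16 h (37C, 5% CO2), fluorescence measured 1 h later; same wells as caspase-3/7 measurement.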
A short description of assay [13]: Caspase-3/7 induction in CHO-K1 cells by small molecules, qHTS assay (AID 1346980). Also: nearly all actives have a fitted effect of over 15% in size. In short, it runs like this: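 Luminescent Caspase-Glo 3/7 read (30min, room temperature) quantified apoptosis induction. Cells were wild-type CHO-K1, treated with compound for 17hr at 37 C and 5% CO2.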
Assay [14] can be described thus: Caspase-3/7 induction in HepG2 cells by small molecules, qHTS cell viability counter screen (AID 1346981). Also: series mostly up to about 92 µM; nearly all actives have a fitted effect of over 30% in size. In short, it runs like this: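 HepG2, WT, 2,000 cells/well; 5 hr pre-incubation 37 C/5% CO2; compound pin-transferred from DMSO; 16 hr exposure; CellTiter-Fluor, 1 hr; fluorescence read.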
The target of assay [15] is Nuclear receptor subfamily 1 group I member 2 (Homo sapiens) (UniProt O75469). Description: Human pregnane X receptor (PXR) small molecule agonists, qHTS assay (AID 1346982). Also: nearly all actives have a fitted effect of over 35% in size. Also: potency is read from the fitted curve at half-maximal effect. The procedure, abridged: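 Luciferase signal from ONE-Glo (30 min, room temperature) measured activation of hPXR-driven CYP3A4 reporter expression in PXR-Luc HepG2 cells treated with compounds for 24 hr at 37 C.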

Assay [16] addresses Acetylcholinesterase (Homo sapiens) (UniProt P22303). Nature of the assay: Acetylcholinesterase (AChE) small molecule antagonists: colormetric cell-based qHTS assay (AID 1347395; calls by dose curve; also: nearly all actives have a fitted effect of over 30% in size). In short, it runs like this:
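Colorimetric readout: DTNB quantifies thiocholine from acetylthiocholine hydrolysed by endogenous AChE of SH-SY5Y cells (2,000/well, plated overnight). Compound pretreatment 30 min, substrate incubation 90 min, both 37 C.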

In assay [17] the target is Progesterone receptor (Homo sapiens) (UniProt P06401). Nature of the assay: qHTS assay to identify small molecule agonists of the progesterone receptor (PR) signaling pathway (AID 1346784; calls by dose curve; also: nearly all actives have a fitted effect of over 30% in size). The procedure, abridged:
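Agonist qHTS: compounds pinned onto 3,000 PR-UAS-bla HEK 293T cells per well in charcoal-stripped serum medium, 16hr at 37C, then beta-lactamase activity measured by LiveBLAzer FRET fluorescence after 2 hours at room temperature.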

Assay [18] deals with Nuclear receptor subfamily 1 group I member 2 (Rattus norvegicus) (UniProt Q9R1A7). Nature of the assay: Rat pregnane X receptor (rPXR) activation by small molecules, qHTS assay (AID 1346983). Also: nearly all actives have a fitted effect of over 20% in size. The note with it: rPXR luciferase reporter cells, One-Glo luminescence, 24 h; max activation: hits give high values. The procedure, abridged: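 Luminescent readout (One-Glo luciferase, 30 min room temperature) followed 24 hr compound treatment at 37 C of rPXR cells plated 2,000 per well and preincubated 5hr; qHTS format with compounds delivered in DMSO.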

Assay [19] addresses Nuclear receptor subfamily 1 group I member 2 (Homo sapiens) (UniProt O75469). Description: CYP3A4 induction through human pregnane X receptor (PXR) by small molecules, qHTS assay (AID 1346984). Also: nearly all actives have a fitted effect of over 40% in size. The procedure, abridged:
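Luminescence readout: luciferase signal after One-Glo (30 min, room temperature), following 3 h at 37C with 3uM final Luciferin-IPA P450 substrate. Cells were DPX-2 (HepG2, PXR/CYP3A4-luc co-transfected) dosed for 24 h.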

Assay [20] has the same target. Nature of the assay: Human pregnane X receptor (PXR) activation by small molecules, qHTS assay (AID 1346985). Also: nearly all actives have a fitted effect of over 40% in size. The procedure, abridged:
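DPX-2 cells (HepG2 co-transfected with a PXR response element and a CYP3A4-promoter luciferase construct) were seeded at 2,000 per well, rested 5 hr at 37C, then exposed to DMSO-dissolved compounds for 24 hr. Activation was read as luciferase luminescence.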
% is scaled to controls: 0 for no effect and ±100 for the full control effect.

Thyrotropin-releasing hormone receptor (Homo sapiens), sequence (P34981 whole entry, looked up): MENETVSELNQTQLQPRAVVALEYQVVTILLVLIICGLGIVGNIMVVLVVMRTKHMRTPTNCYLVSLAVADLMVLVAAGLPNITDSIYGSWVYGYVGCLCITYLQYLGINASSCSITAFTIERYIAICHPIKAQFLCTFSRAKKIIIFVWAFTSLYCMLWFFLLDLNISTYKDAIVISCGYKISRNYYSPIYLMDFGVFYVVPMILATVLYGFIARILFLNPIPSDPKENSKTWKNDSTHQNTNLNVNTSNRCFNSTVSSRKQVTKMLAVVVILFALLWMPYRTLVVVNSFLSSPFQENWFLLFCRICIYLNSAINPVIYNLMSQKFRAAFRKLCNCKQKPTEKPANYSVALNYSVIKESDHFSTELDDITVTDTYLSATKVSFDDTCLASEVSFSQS
Progesterone receptor (Homo sapiens), sequence (P06401 whole entry, looked up): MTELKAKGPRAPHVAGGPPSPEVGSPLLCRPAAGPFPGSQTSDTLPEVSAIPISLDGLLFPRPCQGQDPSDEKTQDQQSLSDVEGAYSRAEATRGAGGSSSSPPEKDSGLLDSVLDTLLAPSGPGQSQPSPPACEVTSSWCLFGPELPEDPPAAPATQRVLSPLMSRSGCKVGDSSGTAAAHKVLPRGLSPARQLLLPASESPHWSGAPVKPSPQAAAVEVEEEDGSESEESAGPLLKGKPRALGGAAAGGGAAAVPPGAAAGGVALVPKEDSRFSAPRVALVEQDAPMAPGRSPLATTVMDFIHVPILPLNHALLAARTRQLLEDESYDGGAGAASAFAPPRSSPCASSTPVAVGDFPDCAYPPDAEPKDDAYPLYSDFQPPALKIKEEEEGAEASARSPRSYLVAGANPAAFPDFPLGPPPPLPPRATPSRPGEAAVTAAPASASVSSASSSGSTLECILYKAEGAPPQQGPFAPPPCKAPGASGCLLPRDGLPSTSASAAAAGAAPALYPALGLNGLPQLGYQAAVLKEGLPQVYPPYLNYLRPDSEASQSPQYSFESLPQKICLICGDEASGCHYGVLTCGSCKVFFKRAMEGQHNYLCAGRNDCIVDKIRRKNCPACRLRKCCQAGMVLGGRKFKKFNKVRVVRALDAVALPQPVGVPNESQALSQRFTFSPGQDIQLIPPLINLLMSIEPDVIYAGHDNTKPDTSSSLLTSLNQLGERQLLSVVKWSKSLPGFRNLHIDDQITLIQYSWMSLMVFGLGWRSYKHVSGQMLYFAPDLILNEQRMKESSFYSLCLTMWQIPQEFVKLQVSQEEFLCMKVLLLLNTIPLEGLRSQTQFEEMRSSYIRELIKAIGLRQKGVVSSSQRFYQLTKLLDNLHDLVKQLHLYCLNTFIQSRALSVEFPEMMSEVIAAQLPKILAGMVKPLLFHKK
Nuclear receptor subfamily 1 group I member 2 (Homo sapiens), sequence (O75469 whole entry, looked up): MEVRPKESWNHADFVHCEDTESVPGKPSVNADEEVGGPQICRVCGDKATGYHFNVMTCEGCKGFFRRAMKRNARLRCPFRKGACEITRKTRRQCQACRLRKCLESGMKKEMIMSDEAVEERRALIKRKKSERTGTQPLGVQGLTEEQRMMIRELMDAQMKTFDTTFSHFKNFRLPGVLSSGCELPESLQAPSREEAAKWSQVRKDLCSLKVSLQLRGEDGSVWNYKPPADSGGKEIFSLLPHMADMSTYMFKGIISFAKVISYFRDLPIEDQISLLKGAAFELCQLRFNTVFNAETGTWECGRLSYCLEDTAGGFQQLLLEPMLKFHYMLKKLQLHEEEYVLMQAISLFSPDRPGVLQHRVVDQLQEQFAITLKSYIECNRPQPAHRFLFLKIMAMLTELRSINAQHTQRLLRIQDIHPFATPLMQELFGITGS
Acetylcholinesterase (Homo sapiens), sequence (P22303 whole entry, looked up): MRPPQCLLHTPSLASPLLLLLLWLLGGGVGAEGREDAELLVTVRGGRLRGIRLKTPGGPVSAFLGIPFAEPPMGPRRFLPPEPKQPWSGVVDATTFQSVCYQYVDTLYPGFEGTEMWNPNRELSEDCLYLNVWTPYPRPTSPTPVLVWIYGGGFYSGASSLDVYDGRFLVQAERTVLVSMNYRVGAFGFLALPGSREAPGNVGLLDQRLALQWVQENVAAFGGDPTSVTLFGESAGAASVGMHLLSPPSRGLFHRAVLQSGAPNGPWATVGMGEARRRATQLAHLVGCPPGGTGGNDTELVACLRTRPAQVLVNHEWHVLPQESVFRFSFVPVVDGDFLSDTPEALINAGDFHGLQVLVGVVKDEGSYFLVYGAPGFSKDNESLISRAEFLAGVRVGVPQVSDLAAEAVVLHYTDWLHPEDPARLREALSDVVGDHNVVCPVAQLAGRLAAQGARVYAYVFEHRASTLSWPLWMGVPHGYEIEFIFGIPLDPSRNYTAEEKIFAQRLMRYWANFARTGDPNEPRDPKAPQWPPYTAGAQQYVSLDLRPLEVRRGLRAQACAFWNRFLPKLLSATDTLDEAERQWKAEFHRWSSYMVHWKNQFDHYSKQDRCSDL
Nuclear receptor subfamily 1 group I member 2 (Rattus norvegicus), sequence (Q9R1A7 whole entry, looked up): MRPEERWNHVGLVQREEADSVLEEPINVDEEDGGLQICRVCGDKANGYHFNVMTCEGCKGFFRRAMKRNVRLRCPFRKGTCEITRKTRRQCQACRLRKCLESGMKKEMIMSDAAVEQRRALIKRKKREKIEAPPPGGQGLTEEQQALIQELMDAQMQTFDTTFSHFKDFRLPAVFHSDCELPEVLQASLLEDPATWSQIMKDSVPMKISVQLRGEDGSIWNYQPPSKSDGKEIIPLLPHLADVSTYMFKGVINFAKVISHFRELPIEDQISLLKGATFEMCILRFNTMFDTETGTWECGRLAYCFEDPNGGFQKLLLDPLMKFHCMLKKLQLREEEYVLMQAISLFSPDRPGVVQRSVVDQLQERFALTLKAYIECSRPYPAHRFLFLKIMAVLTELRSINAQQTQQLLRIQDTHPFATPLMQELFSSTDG

Consider `CSC(C)(C)/C=N/O`, for which the Potency entry in [1], in assay [2], in assay [3], in assay [4], in assay [5] and in [6] was “inactive” throughout. In addition, the Potency result in [8], in [9], in [10], in [11], in [12] and in assay [13] was “inactive” throughout. Further, the Potency result in assay [14], in [15] and in assay [16] was “inactive” in each case. In [7], the outcome was inactive.

For the compound `C[C@]12Cc3cn[nH]c3C[C@@H]1CC[C@@H]1[C@@H]2CC[C@@]2(C)[C@H]1CC[C@]2(C)O`, the Potency result in [1], in assay [5], in assay [8], in [9], in assay [11] and in assay [13] was “inactive” throughout. The Potency entry in [14] and in [16] was “inactive” in each case. The Potency in assay [2] is 0.119 µM (active); in assay [3] it was 18.8 µM (active); in assay [4] it was 18.8 µM (active); in [15], 9.44 µM (active).

With `CCOP(=S)(NC(C)C)Oc1ccccc1C(=O)OC(C)C` (stereo not given), the Potency result in assay [1], in assay [17], in assay [5], in [6], in assay [9] and in assay [11] was “inactive” throughout. Further, the Potency entry in assay [13] and in [16] was “inactive” throughout. For the same compound, the Potency in assay [12] was 61.1 µM (active); in assay [15], 3.06 µM (active).

Turning to `CN1C(=O)[C@@H](NC(=O)c2cc3ccccc3[nH]2)N=C(c2ccccc2)c2ccccc21`, the Potency entry in assay [1], in assay [2], in assay [3], in assay [4], in assay [5] and in assay [6] was “inactive” throughout. The Potency result in [9], in assay [10], in [11], in assay [12], in assay [14] and in assay [15] was “inactive” throughout. Besides, the Potency entry in assay [19], in [20] and in [16] was “inactive” throughout. The call in assay [7] was inactive. For the same compound, in assay [18], the max activation was -0.0388%.

For the compound `Clc1ccc(C(Cl)(Cl)Cl)cc1Cl`, the Potency result in assay [1], in [2], in [3], in [4], in [5] and in assay [6] was “inactive” throughout. Also, the Potency result in assay [8], in assay [9], in [10], in [13] and in assay [16] was “inactive” each time. The result in [7] was inactive. In assay [15], the Potency was 30 µM (active).

Take `CC(C)C(Br)C(=O)NC(N)=O` (stereo not given): the Potency entry in assay [1], in assay [2], in [3], in assay [4], in assay [5] and in [6] was “inactive” in each case. The Potency entry in assay [8], in assay [9], in [10], in assay [11], in assay [12] and in assay [13] was “inactive” each time. Besides, the Potency result in [14], in assay [15], in [19], in [20] and in [16] was “inactive” in each case. Further, the outcome in assay [7] was inactive. For the same compound, in [18], the max activation was -0.856%.

For the compound `CC(=O)[O-].CC(=O)[O-].[Co+2]`, the Potency result in assay [1], in [17], in assay [5], in assay [6], in assay [10] and in assay [11] was “inactive” each time. Further, the Potency entry in assay [12], in assay [13] and in assay [14] was “inactive” throughout. Also, the result in assay [7] was inactive.

Regarding `CSSC`, the Potency entry in [1], in assay [17], in assay [5], in assay [6], in assay [8] and in assay [9] was “inactive” in each case. For the same compound, the Potency entry in [10], in assay [12], in assay [13], in assay [14] and in assay [16] was “inactive” each time. Moreover, in [7], the call was inactive. Further, the Potency in assay [11] was 24.6 µM (active).

As to `Nc1cc(Cl)ccc1Cl`, the Potency entry in [1], in assay [2], in assay [3], in assay [4], in [5] and in assay [6] was “inactive” throughout. Moreover, the Potency result in assay [8], in [9], in assay [10], in assay [11], in assay [12] and in assay [13] was “inactive” in each case. The Potency entry in [14], in assay [15] and in [16] was “inactive” in each case.

Source of the values: PubChem BioAssay (Tox21).
